Where “and” joins values, the source holds several entries; their conditions need not be identical. Equal entries are not always repeated. A number with no mark means an inactive call. Records with an inconclusive call do not appear. Calls of active or inactive are those of the source. Calls come from the whole dose curve; as a rule, active = well fitted curve in the direction sought with a large enough effect in the repeat runs; inconclusive = weak or mixed curves; inactive = no such curve, though single readings can be large; an effect the other way counts as inactive or inconclusive.

A short description of assay [1]: A CellTox Green Cytotoxicity Assay to monitor cytotoxicity in HepG2 cells - 16 hour (AID 1224876). Note: nearly all actives have a fitted effect of over 45% in size. In outline:
(§1)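 Continuous culture of HepG2 cells with a membrane-impermeant DNA dye; rising fluorescence marks dead cells. Compound exposure lasted up to 40 h at 37 C, with reads every 8 h from 0 h.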

Assay [2] in a line: qHTS RealTime-Glo MT Cell Viability Assay in HepG2 cells - 32 hour (AID 1224877). Note: nearly all actives have a fitted effect of over 55% in size. In outline:
(§2)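 Tox21 10K library screened in qHTS format on HepG2 cells carrying RealTime-Glo reagents. Compounds were added after a 5 h preincubation, and the luminescent signal from continuous culture was measured repeatedly during 40 h treatment.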

Assay [3] in a line: A CellTox Green Cytotoxicity Assay to monitor cytotoxicity in HepG2 cells - 24 hour (AID 1224878). Note: nearly all actives have a fitted effect of over 45% in size. An outline of the steps: as §1
A short description of assay [4]: A CellTox Green Cytotoxicity Assay to monitor cytotoxicity in HepG2 cells - 40 hour (AID 1224879). Note: nearly all actives have a fitted effect of over 40% in size. An outline of the steps:
as §1

Assay [5] in a line: qHTS RealTime-Glo MT Cell Viability Assay in HEK293 cells - 0 hour (AID 1224880). For activity change, negative = cytotoxicity: top concentration of the series differs between compounds. Note: nearly all actives have a fitted effect of over 45% in size. Note: potency is the fitted concentration of half-maximal effect. In outline: (§3)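 qHTS format; HEK293 cells with NanoLuc/prosubstrate reagent, 37 C/5% CO2 for 5 h pre-dosing; compounds 23 nL in DMSO; luminescence at each time point reflects viable cells.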
The nature of assay [6]: A CellTox Green Cytotoxicity Assay to monitor cytotoxicity in HEK293 cells - 32 hour (AID 1224881). Note: nearly all actives have a fitted effect of over 40% in size. In outline:
(§4)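 Each value comes from one timepoint of a single continuous run in which HEK293 cells with CellTox Green were exposed to compound for up to 40 h at 37 C, dye fluorescence rising with cell death.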

Assay [7] can be described thus: A CellTox Green Cytotoxicity Assay to monitor cytotoxicity in HepG2 cells - 0 hour (AID 1224882). Note: nearly all actives have a fitted effect of over 35% in size. An outline of the steps: as §1
The nature of assay [8]: A CellTox Green Cytotoxicity Assay to monitor cytotoxicity in HepG2 cells - 32 hour (AID 1224883). Note: nearly all actives have a fitted effect of over 50% in size. In outline:
as §1

A short description of assay [9]: A CellTox Green Cytotoxicity Assay to monitor cytotoxicity in HEK293 cells - 8 hour (AID 1224884). Note: nearly all actives have a fitted effect of over 35% in size. In outline:
as §4

Assay [10] can be described thus: qHTS RealTime-Glo MT Cell Viability Assay in HepG2 cells - 16 hour (AID 1224885). Note: nearly all actives have a fitted effect of over 50% in size. An outline of the steps: as §2
(In general: In qHTS, concentration-response curves come from the screen itself.)

A short description of assay [11]: qHTS RealTime-Glo MT Cell Viability Assay in HEK293 cells - 24 hour (AID 1224886). Note: top concentration of the series differs between compounds; nearly all actives have a fitted effect of over 50% in size. An outline of the steps: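 Luminescence generated by NanoLuc from substrate produced by living HEK293 cells served as the viability signal. Each value reflects the reading at its stated time point during continuous 40 h compound exposure at 37 C.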
Assay [12] is described as follows: qHTS RealTime-Glo MT Cell Viability Assay in HEK293 cells - 8 hour (AID 1224887). Note: top concentration of the series differs between compounds; nearly all actives have a fitted effect of over 50% in size. In outline: as §3
Assay [13] in a line: A CellTox Green Cytotoxicity Assay to monitor cytotoxicity in HEK293 cells - 16 hour (AID 1224888). Note: nearly all actives have a fitted effect of over 35% in size. An outline of the steps:
as §4

The nature of assay [14]: qHTS RealTime-Glo MT Cell Viability Assay in HepG2 cells - 0 hour (AID 1224889). Note: nearly all actives have a fitted effect of over 50% in size. Note: potency is the fitted concentration of half-maximal effect. In outline:
as §2

A short description of assay [15]: A CellTox Green Cytotoxicity Assay to monitor cytotoxicity in HepG2 cells - 8 hour (AID 1224890). Note: nearly all actives have a fitted effect of over 45% in size. In outline: as §1
The nature of assay [16]: qHTS assay to identify small molecule antagonists of the estrogen receptor alpha (ER-alpha) signaling pathway using the BG1 cell line in the presence of 0.1 nM 17-beta-estradiol - cell viability counter screen (AID 1259241). Note: nearly all actives have a fitted effect of over 40% in size. An outline of the steps:
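CellTiter-Fluor read (30 min, 37C) on ER-alpha/ERE-luc VM7Luc4E2 cells; 22 hr compound treatment; agonist 0.1 nM E2 final; same-well multiplex.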

The nature of assay [17]: qHTS assay to identify small molecule antagonists of the androgen receptor (AR) signaling pathway using the MDA cell line in the presence of 0.5 nM R1881 - cell viability counter screen (AID 1259242). Note: nearly all actives have a fitted effect of over 45% in size. In outline:
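Fluorescence from CellTiter-Fluor, which reports protease activity of live cells, was read 30 min after reagent addition to MDA-kb2 cells that had been incubated 16 hr with compound and 0.5 nM R1881.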

Assay [18] has as its target Estrogen receptor (Homo sapiens) (UniProt P03372). Briefly: qHTS assay to identify small molecule antagonists of the estrogen receptor alpha (ER-alpha) signaling pathway using the BG1 cell line in the presence of 0.1 nM 17-beta-estradiol (AID 1259244). Note: nearly all actives have a fitted effect of over 50% in size. An outline of the steps: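 Quantitative high-throughput screen in VM7Luc4E2 cells: compound plus 0.1 nM E2 (final), 22 h, 37C, 5% CO2; ONE-Glo added, 30 min room temperature, luminescence measured.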

Assay [19] has as its target Androgen receptor (Homo sapiens) (UniProt P10275). In words: qHTS assay to identify small molecule antagonists of the androgen receptor (AR) signaling pathway using the MDA cell line in the presence of 0.5 nM R1881 (AID 1259243). Note: nearly all actives have a fitted effect of over 50% in size. In outline:
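Inhibition of R1881 (0.5 nM final) induced reporter signal was measured in human MDA-kb2 cells; note the MMTV promoter also responds to GR. Exposure lasted 16 hr at 37C.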
% is set by controls: 0 for no effect and ±100 for the full control effect.

Estrogen receptor (Homo sapiens), sequence (P03372 whole entry, looked up): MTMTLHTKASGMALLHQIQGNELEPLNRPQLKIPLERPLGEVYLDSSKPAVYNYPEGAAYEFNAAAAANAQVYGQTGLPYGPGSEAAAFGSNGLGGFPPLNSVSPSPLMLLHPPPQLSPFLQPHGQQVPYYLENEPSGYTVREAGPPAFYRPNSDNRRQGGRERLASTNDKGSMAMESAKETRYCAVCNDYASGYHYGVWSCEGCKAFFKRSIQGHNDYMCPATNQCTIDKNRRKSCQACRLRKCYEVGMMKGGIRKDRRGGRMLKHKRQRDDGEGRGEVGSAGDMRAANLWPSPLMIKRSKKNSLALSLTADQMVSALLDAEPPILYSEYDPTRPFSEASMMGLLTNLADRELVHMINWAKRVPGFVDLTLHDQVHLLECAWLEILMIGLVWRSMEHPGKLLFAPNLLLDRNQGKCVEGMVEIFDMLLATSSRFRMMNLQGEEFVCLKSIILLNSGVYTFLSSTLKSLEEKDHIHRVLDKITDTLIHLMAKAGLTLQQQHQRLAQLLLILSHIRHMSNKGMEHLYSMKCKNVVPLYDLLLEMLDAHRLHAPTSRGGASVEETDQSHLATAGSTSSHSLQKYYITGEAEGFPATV
Androgen receptor (Homo sapiens), sequence (P10275 whole entry, looked up): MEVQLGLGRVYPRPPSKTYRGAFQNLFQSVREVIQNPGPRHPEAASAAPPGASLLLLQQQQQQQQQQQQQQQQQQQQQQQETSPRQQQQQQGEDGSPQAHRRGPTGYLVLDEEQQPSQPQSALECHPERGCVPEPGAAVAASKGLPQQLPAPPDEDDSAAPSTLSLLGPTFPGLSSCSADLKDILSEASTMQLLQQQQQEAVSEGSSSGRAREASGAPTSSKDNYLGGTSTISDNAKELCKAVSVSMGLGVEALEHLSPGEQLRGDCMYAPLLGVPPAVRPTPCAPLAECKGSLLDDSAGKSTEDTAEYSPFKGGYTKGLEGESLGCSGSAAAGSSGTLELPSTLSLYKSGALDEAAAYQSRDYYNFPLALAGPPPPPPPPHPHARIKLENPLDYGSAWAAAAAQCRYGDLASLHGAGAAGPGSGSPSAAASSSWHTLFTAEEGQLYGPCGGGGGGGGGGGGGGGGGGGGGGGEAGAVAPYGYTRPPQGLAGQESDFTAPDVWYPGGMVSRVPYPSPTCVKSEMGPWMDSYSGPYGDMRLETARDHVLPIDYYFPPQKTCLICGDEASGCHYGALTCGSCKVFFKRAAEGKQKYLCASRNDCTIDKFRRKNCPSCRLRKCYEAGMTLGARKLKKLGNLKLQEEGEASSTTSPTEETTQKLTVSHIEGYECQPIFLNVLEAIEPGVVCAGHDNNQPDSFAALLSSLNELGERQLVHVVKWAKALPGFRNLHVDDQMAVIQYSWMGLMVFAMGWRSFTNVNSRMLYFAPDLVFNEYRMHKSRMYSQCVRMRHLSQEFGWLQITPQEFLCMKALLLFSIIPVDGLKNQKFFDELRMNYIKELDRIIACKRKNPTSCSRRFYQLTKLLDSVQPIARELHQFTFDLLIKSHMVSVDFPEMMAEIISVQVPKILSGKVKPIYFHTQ

Regarding `O=C(CC(C(=O)OC1CCCCC1)S(=O)(=O)O)OC1CCCCC1` (stereo unspecified), the Potency result in assay [1], in assay [3], in assay [4], in assay [5], in assay [6] and in assay [8] was “inactive” in each case. For the same compound, the Potency result in assay [11], in [12], in [14], in assay [15] and in assay [16] was “inactive” throughout. In addition, the call in [2], in assay [7], in assay [9], in assay [10], in assay [13] and in [17] was inactive.

Turning to `O=C(O)c1cc(O)c(O)c(O)c1`, the Potency entry in assay [1], in assay [4], in assay [5], in assay [6], in assay [8] and in [11] was “inactive” in each case. The Potency entry in [12], in assay [14], in assay [15], in [16] and in assay [18] was “inactive” in each case. Also, the call in assay [2], in assay [7], in assay [9], in [10], in assay [13] and in assay [17] was inactive.

Turning to `O=S(=O)(O)c1ccc2ccccc2c1`, the Potency result in [1], in [3], in [4], in assay [5], in assay [6] and in assay [8] was “inactive” in each case. Moreover, the Potency result in [11], in [12], in assay [14], in [15], in [16] and in [18] was “inactive” throughout. Also, the compound was classed as inactive in assay [2], in assay [9], in assay [10] and in assay [13].

Consider `CCCCC(CC)COC(=O)C(C#N)=C(c1ccccc1)c1ccccc1` (stereo unspecified), for which the Potency result in assay [1], in assay [3], in assay [4], in assay [5], in assay [6] and in assay [8] was “inactive” each time. Further, the Potency result in assay [11], in assay [12], in assay [14], in assay [15] and in assay [16] was “inactive” throughout. Also, the outcome in [2], in assay [7], in assay [9], in [10], in assay [13] and in [17] was inactive.

Turning to `O=C(O)[C@H](O)[C@@H](O)[C@H](O)[C@H](O)CO`, the Potency result in assay [1], in assay [3], in [4], in [5], in assay [8] and in assay [11] was “inactive” each time. Moreover, the Potency entry in assay [12], in assay [14], in assay [15] and in [16] was “inactive” throughout. Also, the compound was classed as inactive in assay [2], in assay [7], in assay [10] and in assay [17].

As to `CC(C)(C)[C@@H](O)[C@@H](Cc1ccc(Cl)cc1)n1cncn1`, the Potency result in assay [1], in [4], in assay [5], in assay [6], in assay [8] and in [12] was “inactive” throughout. Also, the Potency entry in assay [14] and in [15] was “inactive” throughout. The compound was called inactive in assay [2], in assay [9], in assay [10], in [13] and in assay [17].

On to `C[C@H]1C[C@@H]2[C@H]([C@@H](O)C[C@@]3(C)[C@H]2CC[C@]3(O)C(=O)CO)[C@@]2(C)C=CC(=O)C=C12`, for which the Potency result in assay [1], in [3], in [4], in assay [6], in [8] and in assay [11] was “inactive” throughout. Further, the Potency result in assay [12], in assay [15], in assay [16] and in assay [19] was “inactive” throughout. Further, the call in [2], in assay [9], in assay [10], in assay [13] and in assay [17] was inactive. Moreover, the Potency in [5] was 7.76 µM (active) and 8.49 µM (active); in assay [14], 871 nM (active) and 1.9 µM (active).

Take `CCN(CC)CCCC(C)Nc1ccnc2cc(Cl)ccc12` (stereo unspecified): the cytotoxicity increase is -7.78% [at 6.97 µM] and 19.1% [at 15.8 µM] in [1]; -6.76% [at 6.97 µM] and 37% [at 15.8 µM] in [4]; -12.6% [at 6.97 µM] and 3.44% [at 15.8 µM] in [6]; -6.83% [at 6.97 µM] in assay [8]; -10.7% [at 6.97 µM] and -2.14% [at 15.8 µM] in assay [9]; 3.33% [at 6.97 µM] and 10.4% [at 15.8 µM] in assay [15]. The activity change, negative = cytotoxic is 11.1% [at 6.97 µM] and -5.44% [at 15.8 µM] in [2]; 1.09% [at 6.97 µM] and -5.7% [at 15.8 µM] in assay [10]. Also, the cytotoxicity in [3] was -7.44% [at 6.97 µM]; in assay [7], -5% [at 6.97 µM] and 4.14% [at 15.8 µM]. Moreover, the activity change, negative = cytotoxicity in [5] is -2.92% [at 6.97 µM] and -5.73% [at 15.8 µM]; in assay [11] it was -16.8% [at 6.97 µM]; in [12], -9.86% [at 6.97 µM]; in assay [14] it was 3.19% [at 6.97 µM] and -4.4% [at 15.8 µM]. The activity change, negative = inhibition in assay [18] is 35.5% [at 8.39 µM] and -0.903% [at 19 µM].

For the origin of these results see PubChem BioAssay (Tox21).
